# Cycloheximide cs: Cycloheximide Counterscreen for Small Molecule Inhibitors of Shiga Toxin | cell reporter, cycloheximide protein synthesis inhibition counterscreen | max response, % | 12% of 300,000 active; in the data active = max response mostly above about 13%, no sharp cut-off; inactive = mostly below about 14%; note: read at 38.3 µM for the half of the compounds with a filed dose; 0% is about no effect
# Pf growth 96h: Primary qHTS for delayed death inhibitors of the malarial parasite plastid, 96 hour incubation. P. falciparum luciferase reporter growth, 96 h. Potency, µM (titrated, usually from 28.7 µM), for inactives: top-dose activity change, negative = inhibition, most hits filed as inhibitors. 6.9% of 320,000 active; note: potency is the fitted concentration of half-maximal effect; % is set by controls: 0 for no effect and ±100 for the full control effect
#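 Two-generation exposure (96 h) targets delayed-death phenotype. Reporter parasites carrying integrated firefly luciferase, in red cells at 2% hematocrit and 0.05% parasitemia final, kept at 37 C, 5% CO2; luminescence loss indicates inhibition.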
# Shiga inhibitor: A qHTS for Small Molecule Inhibitors of Shiga Toxin. Vero cells, Shiga toxin protein synthesis inhibition reporter. inhibition, % at 38.7 µM. 9.2% of 290,000 active. AID 2315, 2010; in the data active = inhibition mostly above about 28%, no sharp cut-off; inactive = mostly below about 43%; note: 0% is about no effect
# NS1 function inh: qHTS Assay for Inhibitors of Influenza NS1 Protein Function; Potency, µM (highest dose often 46.1 µM), without a hit: at the top dose activity, positive = more growth; 0.4% of 270,000 active; calls by dose curve; note: potency is the fitted concentration of half-maximal effect; actives are rising curves; nearly all actives have a fitted effect of over 50% in size
#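 Growth recovery, yeast-based: influenza A NS1 expressed in S. cerevisiae causes slow growth, and suppressors are detected by OD600. The parent strain without NS1 is used as positive control.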
# Pf growth 48h: Primary qHTS for delayed death inhibitors of the malarial parasite plastid, 48 hour incubation; P. falciparum luciferase growth in erythrocytes, 48 h; Potency, µM (doses to about 28.7 µM), for inactives: at the highest dose activity change, negative = inhibition, most hits filed as inhibitors; 5.9% of 310,000 active; note: potency is the fitted concentration of half-maximal effect; % is set by controls: 0 for no effect and ±100 for the full control effect
#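 Luciferase-expressing P. falciparum in infected erythrocytes (2% hematocrit, 0.1% parasitemia final) in RPMI 1640/0.5% Albumax were exposed to compound for 48 hours at 37 C, 5% CO2; growth read as luminescence.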
# Starred values were filed as active, the others as inactive; ? = inconclusive; / = no result shown; [ ] = remark or other dose. Most compounds without a hit are left out; they make up all but 21% or so of the library. Unless noted, calls come from the whole dose curve; as a rule, active = well fitted inhibition curve with a large enough effect; inconclusive = small, poorly fitted or top-dose-only effect, or another doubt; inactive = no such curve, though single readings can be large or run the other way.
SMILES,Cycloheximide cs,Pf growth 96h,Shiga inhibitor,NS1 function inh,Pf growth 48h
N/C(=N\OC(=O)COc1ccc(Br)cc1Cl)c1cccnc1,45.3*,0.0%,92.5*,12.5%,130.4%
O=C(N/N=C/c1c(O)n(Cc2ccccc2)c(=O)[nH]c1=O)c1ccccc1O,16.1*,?,6.1,?,12.1%
Cc1c(/C=C/C(=O)c2ccccc2)cnn1C,52.5*,31.9%,179.5*,-39.1%,101.1%
COc1ccc(NC(=O)Nc2ccccc2F)cc1,31.9*,324.3%,46.8,-50.5%,/
COc1ccc(-c2cn(-c3cccc(C)c3)c(=O)[nH]2)cc1OC,14.7,21.6%,27.8,1.6%,0.0%
O=C1CC(C(=O)N2CCOCC2)C2(CCCCC2)O1 (stereo not given),-1.2,/,-12.3,5.3%,-12.3%
Cc1ccc(C)c(N(CC(=O)Nc2cc(Cl)ccc2Oc2ccccc2)S(C)(=O)=O)c1,-3.6,14.7µM*,-10.1,?,?
CC(Nc1cc(N2CCCC2)ccc1[N+](=O)[O-])c1ccccc1 (stereo not given),-3.4,?,29.7,4.5%,13.1µM*
COc1cccc2c1C(=O)c1c(O)c3c(c(O)c1C2=O)C[C@@](O)(C(=O)CO)C[C@H]3O[C@H]1C[C@@H](N)[C@H](O)[C@@H](C)O1.[W],/,/,/,-4.5%,/
O=C(OCc1nc2ccccc2s1)C1CCN(C2=NS(=O)(=O)c3ccccc32)CC1,61.4*,?,60.4*,-0.7%,75.9%
COc1ccc2cc(CN(Cc3cccnc3)S(=O)(=O)c3ccccc3)c(=O)[nH]c2c1,-2.5,/,-12.5,-10.0%,10.4µM*
CC(Nc1cc(N2CCOCC2)ccc1[N+](=O)[O-])c1ccccc1 (stereo not given),-2.6,-13.5%,-12.6,13.1%,?
CCn1c2ccc(C)cc2c2nnc(SCCN3CCOCC3)nc21,-1.8,31.6%,-30.6,-4.7%,1.9%
CC(C)CCNC(=O)CO/N=C/c1ccccc1OC(F)F,-1.7,-2.8%,-6.9,1.2%,18.9%
O=C(Cn1c(O)c(/C=C2\C=Nc3ccccc32)sc1=O)Nc1ccc2c(c1)OCO2,29.2*,80.6%,-6.6,-2.9%,19.7%
COc1ccccc1NS(=O)(=O)c1cc2c(cc1C)NC(=O)CO2,-0.8,?,1.3,16.6%,?
COc1ccc(-n2nnc3c(SCC(=O)Nc4ccc5c(c4)OCCO5)ncnc32)cc1,1.1,/,-1.3,1.3%,7.7%
Cn1c2ccccc2c(=O)c2ccc(C#CC3(N)CCCCC3)cc21,45.5*,?,85.1*,16.9%,19.1%
CCCCOC(=O)c1cc(=O)[nH]c2ccccc12,11.2*,11.7µM*,12.0,22.6%,5.6%
Cc1ccc(S(=O)(=O)Nc2cc3c(C(=O)Nc4ccccc4)c(C)oc3c3ccccc23)cc1,-2.8,1.65µM*,-6.4,7.8%,?
CC(=O)OCC(NC(=O)C(CCCCNC(=O)OCc1ccccc1)NC(=O)OC(C)(C)C)C1OC(n2cc(F)c(=O)[nH]c2=O)C(OC(C)=O)C1OC(C)=O (stereo not given),-3.4,/,-3.6,/,/
Cc1cccc(OCCn2c(=O)oc3ccc(C)cc32)c1,41.8*,51.7%,78.8*,-8.1%,?
CCCCn1c(N)c(N(CC(C)C)C(=O)CCC2CCCCC2)c(=O)[nH]c1=O,-2.4,?,12.0,12.9%,?
COc1cccc(-c2noc(-c3ccc(Br)o3)n2)c1,32.3*,33.4%,109.0*,-7.7%,101.1%
CCCCCCOC(=O)c1ccccc1N,38.9*,/,76.3,5.5%,28.1%
SMILES,Cycloheximide cs,Pf growth 96h,Shiga inhibitor,NS1 function inh,Pf growth 48h
CC1CCN(S(=O)(=O)c2ccc3c(c2)oc(=O)n3C)CC1,2.5,0.465µM*,-8.1,2.4%,-7.8%
CNC(=O)/C(C#N)=C/c1c(N2CCCCCC2)nc2c(C)cccn2c1=O,-7.3,?,-9.6,-10.5%,?
Cc1cccc(C(=O)Nc2nnc(-c3ccc(C(C)(C)C)cc3)s2)c1,18.8*,20.0%,45.8,-6.5%,41.1%
O=C(Oc1ccc2ccc(OC(=O)N3CCOCC3)cc2c1)N1CCOCC1,11.5*,10.4µM*,23.0,-0.7%,47.0%
COc1cc(/C=C/c2nc(N)nc(-c3ccccc3O)n2)cc(OC)c1OC,-0.9,-16.8%,4.9,-1.2%,?
CCn1c(SCC(N)=O)nc2cc(S(=O)(=O)N3CCOCC3)ccc21,-5.2,1.7%,23.1,13.2%,0.0%
CNc1nc(-c2ccc3c(c2)CCN3C(=O)c2ccccc2C)cs1,33.8*,-12.0%,64.4*,11.7%,?
CC1CC(C)CN(S(=O)(=O)c2ccc3c(c2)oc(=O)n3CC(=O)NCc2cccnc2)C1 (stereo not given),-1.8,10.4µM*,-12.8,3.3%,?
CCC(C(=O)OCC(=O)Nc1c(Cl)cccc1Cl)c1ccccc1 (stereo not given),-3.2,-14.0%,-0.8,-16.3%,-0.3%
CCCC12CN3CC(C)(CN(C1)C3c1ccco1)C2=O (stereo not given),10.1,105.4%,-7.7,/,14.6%
O=C1CSC(=S)N1/N=C/c1ccc2c(c1)OCCO2,35.1*,45.7%,56.8*,0.3%,/
CCn1cc(C(=O)O)c(=O)c2cc(F)c(N3CCN(C(=S)NC(=O)c4ccccc4F)CC3)cc21,-1.2,6.57µM*,2.1,1.8%,4.15µM*
COc1cccc2c1C(=O)c1c(O)c3c(c(O)c1C2=O)C[C@](O)(C(C)=O)C[C@H]3O[C@@H]1C[C@@H](N)[C@@H](O)[C@@H](C)O1,/,1.17µM*,/,/,0.928µM*
O=C(NC(=S)Nc1ccc(CN2CCOCC2)cc1)c1ccc([N+](=O)[O-])cc1Cl,25.7*,?,32.7,/,10.5%[5.75 µM]
COc1ccc(CNC(=O)c2c(C)nc3ccccn23)cc1,4.6,?,17.8,-0.9%,-10.6%
O=C(COC(=O)c1ccc(O)cc1)NC1CCCC1,19.4,54.0%,16.3,1.5%,45.4%
COc1ccc(-c2nc(C#N)c(NC(C)c3ccccc3)o2)cc1OC (stereo not given),10.1,?,28.5,-32.0%,14.7µM*
CCNC1=C(Cl)C(=O)c2ccccc2C1=O,2.6,-5.5%,-1.3,?,/
O=C(CC1C(=O)NCCN1Cc1ccc(-c2ccccc2)cc1)NC1CCC1 (stereo not given),-0.1,10.8%,-2.1,-7.1%,?
CC(C)(C)c1nc(SCC(=O)N2CC(=O)Nc3ccccc32)c2ccccc2n1,-3.0,4.6%,-6.3,2.4%,-18.9%
O=C(Nc1ccc(Cl)c(Cl)c1)Nc1ccccc1C(=O)O,29.8*,41.6%,41.1,0.9%,117.5%
CCN(CC)Cc1nc2c(c(=O)[nH]1)C(CC)(CC)Cc1ccccc1-2,-2.0,-139.5%,-3.4,14.4%,9.28µM*
N#Cc1nc(Cc2cccc3ccccc23)oc1NCC1CCCO1 (stereo not given),-1.4,7.38µM*,-4.4,-48.7%,/

# Assay outcomes (PubChem BioAssay)
